Compound activity deposited in PubChem by National Center for Advancing Translational Sciences (NCATS).
RORg inh: ROR gamma (mouse) transcription inhibition; AID 2551; Potency, µM (titrated, usually from 53.6 µM), for inactives: at the top dose activity change, negative = inhibition, hits mostly inhibitors; P51450; hit rate 5.4% among 310,000; Drosophila S2 Gal4-RORgamma UAS-luciferase reporter, 20 h; also: nearly all actives have a fitted effect of over 60% in size
Target sequence (P51450 whole entry, looked up, the tested form may be a part): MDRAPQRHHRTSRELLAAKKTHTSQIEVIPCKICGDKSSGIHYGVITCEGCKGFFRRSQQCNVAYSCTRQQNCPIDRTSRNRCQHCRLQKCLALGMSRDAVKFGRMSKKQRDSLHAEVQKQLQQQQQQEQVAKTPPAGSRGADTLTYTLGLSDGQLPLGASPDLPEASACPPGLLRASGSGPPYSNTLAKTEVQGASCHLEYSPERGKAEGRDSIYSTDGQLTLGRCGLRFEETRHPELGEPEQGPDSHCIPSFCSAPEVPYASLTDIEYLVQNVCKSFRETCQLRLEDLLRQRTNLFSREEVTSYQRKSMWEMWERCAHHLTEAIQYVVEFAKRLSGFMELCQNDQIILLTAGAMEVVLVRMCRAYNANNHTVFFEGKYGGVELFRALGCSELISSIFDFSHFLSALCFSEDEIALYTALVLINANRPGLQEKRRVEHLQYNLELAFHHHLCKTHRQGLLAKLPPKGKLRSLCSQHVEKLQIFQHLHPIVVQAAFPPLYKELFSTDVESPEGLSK
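Schneider cells (Drosophila), stable Gal4 DBD–ROR gamma + UAS-luc; 1 hr cmpd preincubation; Cu2+ induction 700 uM final; 20 hr ambient; luminescence.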
ELG1 repair inh: ELG1-dependent DNA repair inhibition. HEK293T ELG1-luciferase reporter, luminescence, 16 h; DNA damage induced by 5-fluorouridine. Potency, µM (series often up to 46.1 µM), without a hit: at the top dose activity change, negative = inhibition, usual class: inhibitors. hit rate 2.3% among 330,000. AID 504467; also: nearly all actives have a fitted effect of over 55% in size
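Luminescence from the luciferase reporter, measured 30 min after ONE-Glo reagent at room temperature, was the read-out. Beforehand, 2,000 cells per well were exposed for 16 hr at 37 °C to 5-fluorouridine together with compound or vehicle.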
TDP1 cell CPT: growth inhibition of DT40 Tdp1-/-;hTDP1 cells with camptothecin (screen for TDP1 inhibitors); chicken DT40 Tdp1-/-;hTDP1 cells + 20 nM CPT, ATP luminescence, 48 h; Potency, µM (doses to about 46.2 µM), without a hit: at the highest dose activity change, negative = growth inhibition, usual class: inhibitors; hit rate 12% among 420,000; AID 686979; also: nearly all actives have a fitted effect of over 55% in size
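Chicken DT40 Tdp1-/- cells complemented with human TDP1, 400 cells/well, exposed to compounds plus 20 nM camptothecin for at least 48 h at 37 C; viability read as ATP content by CellTiter-Glo luminescence.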
DT40 TDP1 no CPT: qHTS for Inhibitors of human tyrosyl-DNA phosphodiesterase 1 (TDP1): qHTS in cells in absence of CPT | DT40 Tdp1-/- hTDP1 cells, no CPT, ATP luminescence, 48 h | Potency, µM (doses to about 46.2 µM), for the others: top-dose activity change, negative = growth inhibition, actives largely listed as inhibitors | hit rate 15% among 420,000 | AID 686978, 2013; also: nearly all actives have a fitted effect of over 55% in size
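No-CPT arm: Tdp1-/-;hTDP1 DT40 cells (400/well) plus compounds, incubated ≥48 hr at 37 °C. Readout CellTiter-Glo luminescence.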
Gal4-VP16 FLuc: Gal4-VP16 reporter inhibition counter-screen; hit rate 3.5% among 310,000; AID 2546; Drosophila S2 Gal4-VP16 UAS-luciferase, luminescence, 20 h; Potency, µM (series often up to 53.6 µM), inactives show top-dose activity, negative = inhibition, usual class: inhibitors;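 also: Gal4-VP16 expression switched on by copper sulfate through the metallothionein promoter; nearly all actives have a fitted effect of over 50% in size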
12-LOX inh: inhibitors of human 12S-lipoxygenase ALOX12; purified 12hLO, xylenol orange hydroperoxide absorbance; AID 1671190; hit rate 1.1% among 580,000; Potency, µM (doses to about 108 µM), without a hit: top-dose activity change, negative = inhibition, actives largely listed as inhibitors; P18054
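Purified human 12hLO (150 nM final) in 25 mM Hepes, 0.01% Triton X-100, pH 7.0 was preincubated 15 min at room temperature with compound. Then 40 uM arachidonic acid was added, 30 min. Hydroperoxide was read by Fe-XO absorbance ratio 573/405 nm.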
* marks the source's active call; other numbers are inactive results; ? = inconclusive; · = no result given; [ ] = remark or other dose. Most compounds without a hit are left out; they make up all but 15% or so of the library. Calls follow the shape of the dose curve; as a rule, active = well fitted curve in the direction sought with a large enough effect; inconclusive = small, poorly fitted or top-dose-only effect, or another doubt; inactive = no such curve, though single readings can be large; an effect the other way counts as inactive or inconclusive. % is scaled to controls: 0 for no effect and ±100 for the full control effect; potency is read from the fitted curve at half-maximal effect.

SMILES	RORg inh	ELG1 repair inh	TDP1 cell CPT	DT40 TDP1 no CPT	Gal4-VP16 FLuc	12-LOX inh
COc1cccc(CNC(=O)C2CCN(C(=O)N3CC(C)Oc4ccc(C)cc43)CC2)c1 (centres undefined)	·	·	·	·	·	-9.8%
CCN(CC)c1ccc(NC(=O)CN2C(=O)c3cccnc3Sc3ccccc32)c(C)c1	·	·	16.4µM*	13µM*	·	-4.7%
CC(C)(C)c1ccc(Cn2nnc3c(=O)[nH]c(C4CCN(C(=O)c5ccco5)CC4)nc32)cc1	33.8%	10.3µM*	-20.2%	?	-2.5%	?
CCC(NC(=O)c1cc(OC)ccc1OC1CCN(C(C)=O)CC1)c1ccc(F)cc1 (centres undefined)	·	·	·	·	·	51.6%
C=CCN1C(=O)/C(=C2\SC(N3CCOCC3)=NC2=O)c2cc(Br)ccc21	-26.1%	?	23.1µM*	?	-11.2%	-13.5%
COc1ccccc1N1CCN(C(=O)CCCCn2c(=O)[nH]c3ccsc3c2=O)CC1	-1.8%	?	?	16.4µM*	3.6%	20.7%
O=C1/C(=C/c2ccccc2[N+](=O)[O-])COc2ccccc21	?	?	2.59µM*	?	?	-9.6%
Cc1cc(Cl)c(C)c(S(=O)(=O)N2CCCC2c2nnc3ccccn23)c1Cl (centres undefined)	·	·	·	·	·	17.9%
O=C(Nc1ccc(-c2cnc(C3CC3)o2)cc1)c1cccc(F)c1	·	·	·	·	·	-31.6%
O=C(c1cccc(F)c1)N1CCC[C@@]2(CCN(c3cccc(-c4ccccc4)c3)C2)C1	30.2%	·	20.6µM*	20.6µM*	-1.8%	0.7%[57.4 µM]
Cc1cccc(N2CCN(S(=O)(=O)c3ccc(-c4cnc(C5CC5)o4)cc3)CC2)c1C	·	·	18.4µM*	13µM*	·	?
O=S(=O)(Nc1ccc2cn[nH]c2c1)c1ccc(Cl)c(Cl)c1	·	·	·	·	·	-25.2%
COc1ccc(OC)c(S(=O)(=O)N2CCC(C(=O)Nc3cccc(C)c3)CC2)c1	21.8%	20.6µM*	?	?	0.2%	-22.3%
COc1ccc(C)cc1N(C(=O)c1ccco1)C(C(=O)NC1CCCC1)c1ccc(N2CCOCC2)cc1 (centres undefined)	27.3%	-8.9%	-12.9%	9.2µM*	2.1%	-2.3%
[O-]/[N+](=C/c1ccc(F)cc1)c1ccc(Cl)cc1	?	?	16.4µM*	9.2µM*	11.7%	·
S=C(c1cn(Cc2ccccc2)c2ccccc12)N1CCOCC1	11.2µM*	-11.4%	-14.6%	?	-15.1%	?
Cc1cc(C)nc(Nc2nc(-c3ccccc3)c3ccc(Cl)cc3n2)n1	·	·	·	·	·	28.2%
COC(=O)c1ccc(/C=N/OCc2cc(C(C)=O)ccc2OC)cc1	·	·	·	·	·	5.5%
Cc1ccc(C(=O)c2sc(Nc3ccc(F)cc3)nc2N)c(C)c1	·	·	13µM*	14.6µM*	·	?
COc1cc2c(cc1NC(=O)CN1CCN(S(=O)(=O)c3ccccc3F)CC1)oc1ccccc12	10.3%	1.3%	14.6µM*	20.6µM*	3.2%	-2.1%
COc1ccc(-n2c(CN3CCN(Cc4ccccc4)CC3)nc3ccc([N+](=O)[O-])cc3c2=O)c(OC)c1	1.0%	6.5%	?	-6.5%	?	4.0%
COc1ccc(S(=O)(=O)N2CCOC2CNC(=O)C(=O)NCCc2ccc(OC)c(OC)c2)cc1 (centres undefined)	?	?	16.4µM*	?	?	12.3%
Nc1ccc(Nc2nc3ccccc3[nH]2)cc1	14.9%	-14.1%	31.7%	-20.3%	-21.7%	2.4%
Cc1ccc(CNC(=O)CS(=O)(=O)Cc2nc(-c3ccccc3F)oc2C)cc1	-9.8%	4.0%	-18.5%	?	5.0%	-9.2%
COc1cc(N/N=C(\C)c2ccc(N)cc2)nc(-c2ccccc2)n1	?	?	23.1µM*	18.4µM*	?	119.8%
SMILES	RORg inh	ELG1 repair inh	TDP1 cell CPT	DT40 TDP1 no CPT	Gal4-VP16 FLuc	12-LOX inh
CCOC(=O)C1=C(C)N=c2s/c(=C\c3ccc(C(=O)O)cc3)c(=O)n2C1c1ccc(F)cc1 (centres undefined)	0.9%	-7.6%	-11.3%	0.9%	4.2%	?
Cc1ccc2nc(-c3ccc(NC(=O)COC(=O)c4cncc(Br)c4)cc3)sc2c1	1.26µM*	?	6.3%	-13.3%	10µM*	-27.3%
CC(=O)NC(NC(=S)Nc1ccc(S(N)(=O)=O)cc1)C(Cl)(Cl)Cl (centres undefined)	0.4%	3.1%	-5.9%	-9.2%	-0.7%	0.0%
COc1cccc(NC(=O)c2cc[n+]([O-])cc2)c1	·	·	·	·	·	0.0%
O=C(CCCc1ccccc1)NCc1cn2ccsc2n1	?	13.1%	-6.4%	-17.6%	25.4%	6.1%
CCCn1c(=S)[nH]c2cc(C(=O)N3CCN(C4CCCCC4)CC3)ccc2c1=O	10µM*	6.3%	?	?	-12.0%	-8.4%
COc1cc(C#N)ccc1OC(=O)Cc1cc(OC)c(OC)c(OC)c1	12.2%	1.1%	-5.4%	-14.6%	-13.6%	16.3%
COc1ccc(/C=N/NC(=O)c2ccc(CN3c4cccc5cccc(c45)S3(=O)=O)cc2)cc1	-20.5%	?	1.0%	?	0.7%	-18.7%
CCc1cc(C(=O)Nc2ccc(OC)nc2)sc1C	·	?	3.3%	-17.2%	·	?
Cc1nn(Cc2ccc(Cl)cc2)c(C)c1NC(=O)C1CC=CCC1C(=O)O (centres undefined)	0.4%	7.2%	?	16.4µM*	-10.8%	-0.6%
Oc1ccc(/C=N/Nc2ccccc2)cc1	0.6%	6.9%	?	?	-3.1%	?
COc1ccc(Nc2cc3n(c(=O)n2)CCc2cc(OC)c(OC)cc2-3)c(C)c1	8.2%	?	?	14.6µM*	-3.4%	?
COc1cc2c(NC3CCN(C)CC3)nc(N3CCCCC3)nc2cc1OCCOCCN(C)C	·	·	11.2µM*	?	·	·
COc1ccc(C2C=C(c3ccccc3)Nc3nc(NC(=O)/C=C/c4ccc(Cl)cc4)nn32)cc1 (centres undefined)	·	·	14.6µM*	11.6µM*	·	-5.2%
CCCc1[nH]nc2c1C(c1cn[nH]c1-c1ccc(F)cc1)C(C#N)=C(N)O2 (centres undefined)	-10.6%	-3.8%	9.2µM*	10.3µM*	?	·
Cc1cnc(C2CCOCC2)n1CC1CCN(C(=O)CC2CCCC2)CC1	·	·	·	·	·	16.5%
CC(=O)N1CCN(c2nc3c(s2)CC(C(=O)NCC2CCCCC2)CC3)CC1 (centres undefined)	·	·	·	·	·	35.8%
COc1ccc(-c2ccc(CCC(=O)Nc3ccc(OC)c(Cl)c3)o2)cc1	·	·	·	·	·	-62.9%
Cn1c(N)c(C(=O)CSc2nc3ccccc3c(=O)n2Cc2ccccc2)c(=O)n(C)c1=O	-35.5%	-2.4%	-26.8%	-16.1%	-1.1%	-15.2%
C[C@H](CO)N1C[C@H](C)[C@@H](CN(C)C(=O)Nc2ccccc2)Oc2c(NC(=O)Nc3ccc4c(c3)OCO4)cccc2C1=O	·	?	13µM*	?	·	0.3%
COC(=O)c1cc(NS(=O)(=O)c2ccc3c(c2)OCCO3)ccc1Cl	·	·	·	·	·	0.0%
Cc1cc(NC(=O)C(C)C)cc(-c2nc3ccccc3o2)c1O	·	·	·	·	·	-4.7%
